Screen size: about 320,000 compounds; about 22,000 (6.9%) were called active. Where a call stands in place of a potency, no number is given. Roughly 27% stayed inconclusive and do not appear here. The call rests on the fitted dose curve; in most records, active means well fitted inhibition curve with a large enough effect; inconclusive means small, poorly fitted or top-dose-only effect, or another doubt; inactive means no such curve, though single readings can be large or run the other way. The full list was thinned out, with actives kept by preference.
Potency means the concentration at half of the fitted maximal effect.

A short description of the experiment: Primary qHTS for delayed death inhibitors of the malarial parasite plastid, 96 hour incubation. As to conditions: P. falciparum luciferase reporter growth; series mostly up to 28.7 µM. The essentials:
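Compounds incubated with erythrocytes infected by luciferase-expressing P. falciparum (2% hematocrit, 0.05% parasitemia final) for 96 hours, 37 C in 5% CO2. Growth inhibition scored as decreased luciferase luminescence.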
On the technique in general: qHTS replaces the single test concentration by a dilution series.
As for `Cc1cc(C)cc(OCC(=O)OCC(=O)NC2CCCC2)c1`, the Potency result was “inactive”. Turning to `CCOC(=O)Cc1csc(NC(=O)CSc2ccc(Br)cc2)n1`, the Potency is 2.62 µM (active). As for `CCOC(=O)N1CCC(c2cc(=O)n(-c3ccccc3)[nH]2)CC1`, the entry is “inactive”; as for `CCCOc1ccc(N/C=C/C(=O)C(C)(C)C)cc1`, “inactive”. On to `Cc1ccc(S(=O)(=O)N2CC(=O)Nc3ccccc32)cc1C`, for which the Potency was 13.1 µM (active). The same measure for `CCCCNC(=O)c1onc(CSc2cccc(OC)c2)c1C(=O)O`: “inactive”; for `CCN(Cc1ccccc1)S(=O)(=O)c1cc2c3c(c1)CCN3C(=O)CC2`: “inactive”. As for `Cc1cc(NS(=O)(=O)c2ccc(NC(=O)c3cccnc3)cc2)nc(C)n1`, the entry is “inactive”; as for `O=C(CSCC(=O)Nc1cccc([N+](=O)[O-])c1)Nc1ccccc1`, “inactive”.

Turning to `NC(=O)c1cc(-c2cccnc2)nc2ccc(Br)cc12`, the Potency result is “inactive”.

For the molecule `CCN(C(=O)CSc1nnc(-c2ccc(OC(F)F)cc2)n1N)C1CCS(=O)(=O)C1` (stereo not drawn), the Potency entry was “inactive”. For `O=C1/C(=C/c2ccc3c(c2)OCO3)Oc2cc(OCC(=O)N3CC(O)C[C@H]3C(=O)O)ccc21` (stereo partly drawn), the Potency result was “inactive”. `COCCN(C(=S)Nc1ccccc1OC)C1CCN(C(C)C)CC1`: the Potency entry was “inactive”. `COc1ccc(C(=O)N2CCN(c3ccc(C(C)=O)cc3F)CC2)cc1S(=O)(=O)NC1CC1`: the Potency result was “inactive”. As to `COc1ccc(CCNC(=O)CCC(=O)NC2CCCCC2)cc1OC`, the Potency result was “inactive”.

Take `COc1ccccc1NC(=O)COC(=O)COc1ccccc1F`: the Potency result is “inactive”. The same measure for `COc1ccc(-n2nc(C(=O)Nc3cc(OC)c(OC)c(OC)c3)c3ccccc3c2=O)c(OC)c1`: 8.28 µM (active).

Regarding `Cc1ccc(SCc2c(C(=O)N/N=C/C3CC=CCC3)nnn2-c2nonc2N)cc1` (stereo not drawn), the Potency result was “inactive”. The same measure for `Cc1ccccc1OCC(=O)Nc1ccc2c(c1)ncn2C`: “inactive”; for `CCCCn1c(N)c(N(CCC(C)C)C(=O)c2ccc([N+](=O)[O-])o2)c(=O)[nH]c1=O`: “inactive”; for `CC(C)c1nccn1S(=O)(=O)c1cc([N+](=O)[O-])ccc1Cl`: 11.7 µM (active). Turning to `Cc1ccc(S(=O)(=O)N2CCOCC2)cc1C(=O)Nc1ccccc1N1CCCC1`, the Potency entry is “inactive”.

In the case of `CC(=O)O[C@H]1c2ccccc2-c2ccccc2[C@@H]1OC(C)=O`, the Potency result is “inactive”. The same measure for `COC(=O)c1c(-c2ccc(C)cc2)csc1N`: 13.1 µM (active). For `COc1ccc2[nH]c(=O)c(C3c4cc(OC)c(OC)cc4CCN3C(=O)c3ccco3)cc2c1` (stereo not drawn), the Potency entry is “inactive”. For `CC1CCCCC1NC(=O)COC(=O)Cc1ccc(Cl)cc1` (stereo not drawn), the Potency entry is “inactive”.

With `S=C(NCCCc1ccccc1)Nc1ccc(Br)cc1`, the Potency result was “inactive”. The same measure for `Cc1cc(C)n(CCC(=O)N2CCN(S(=O)(=O)c3ccc(C)c(C)c3)CC2)n1`: “inactive”. As for `Cc1nc2ccccc2n1CC(O)c1ccccc1` (stereo not drawn), the entry is “inactive”. The same measure for `Cc1ccc2[nH]c3c(=O)n(CC(=O)NCCc4ccc(Cl)cc4)ncc3c2c1`: 13.1 µM (active). For `Cn1c(NC(=O)c2ccccc2)nc2ccccc21`, the Potency entry is “inactive”. For `CC1(C)CCc2nc(SCc3ccccc3)c(C#N)cc2C1`, the Potency was 6.57 µM (active). As for `COc1ccc(NC(=O)CN(C)C(=O)c2ccc(NC3CC3)c([N+](=O)[O-])c2)cc1`, the entry is “inactive”. In the case of `O=C(Nc1cccc(Cl)c1)c1cc([N+](=O)[O-])ccc1N1CCN(CCO)CC1`, the Potency was 3.29 µM (active).

On to `Cc1c(NC(=O)Nc2cccc([N+](=O)[O-])c2)c(=O)n(-c2ccccc2)n1C`, for which the Potency was 3.7 µM (active). As for `Cc1ccc(OC(=O)c2c(C)nn(-c3ccccc3)c2C)cc1`, the entry is “inactive”; as for `CCOc1ccc(S(=O)(=O)NCCC(=O)NCC(C)(C)N2CCOCC2)cc1`, “inactive”; as for `COC(=O)[C@@H]1CCCN1C(=O)c1cc(COc2cccc3cccnc23)on1`, “inactive”.

Consider `CCc1nc(NCCO)c(C#N)c2c1CCCC2`, for which the Potency entry is “inactive”. The same measure for `Cc1nn(CCCC(=O)NCc2ccccc2Cl)c(=O)c2nccn12`: 1.04 µM (active). Regarding `CC(C)c1nc2cc(C(=O)NC(C)c3cnn(C)c3)ccc2o1` (stereo not drawn), the Potency result is “inactive”. Consider `CCCN(CCC)c1nc2c(C)cccn2c(=O)c1/C=C1/SC(=S)N(Cc2ccco2)C1=O`, for which the Potency was 2.08 µM (active).

Regarding `O=C1CC(c2cccc(Br)c2)C2=C(CCCC2=O)N1` (stereo not drawn), the Potency entry is “inactive”. The same measure for `CCOC(=O)Cc1csc(NC(=O)CSc2nnc(-c3cccnc3)n2Cc2ccco2)n1`: “inactive”; for `Cc1ccc(S(=O)(=O)N(C)C)cc1NC(=O)C(C)OC(=O)c1ccc2ccccc2n1` (stereo not drawn): “inactive”. As for `CC(C)CC(CCc1ccccc1)OS(N)(=O)=O` (stereo not drawn), the entry is “inactive”; as for `O=C(/C=C/Nc1ccc(S(=O)(=O)Nc2cnc3ccccc3n2)cc1)c1cccnc1`, “inactive”. As for `Cc1cc(=O)n2nc(N3CCCC(C(=O)N4CCN(C)CC4)C3)sc2n1` (stereo not drawn), the entry is “inactive”.

Take `CSc1nnc(NC(=O)c2nc(S(=O)(=O)Cc3ccc(C)cc3)ncc2Cl)s1`: the Potency entry is “inactive”. For the molecule `Cc1ccc(NC(=S)N/N=C2/CCCc3c(C)cc(C)cc32)cc1`, the Potency entry is “inactive”. For the molecule `Cc1nc([N+](=O)[O-])c(NCCCO)n1Cc1ccccc1`, the Potency result is “inactive”. For `O=C1C(=O)N(CCCO)C(c2ccccc2)/C1=C(\O)c1ccc(Br)cc1` (stereo not drawn), the Potency entry was “inactive”. Take `COc1ccc(C(=O)OCC(=O)c2ccc(C)c(S(=O)(=O)N3CCOCC3)c2)cc1OC`: the Potency entry was “inactive”. As for `CCN1C(=O)[C@H]2[C@@H](c3ccc(SC4CCCCC4)c(OC)c3)N[C@@](Cc3ccccc3)(C(=O)OC)[C@H]2C1=O`, the Potency result is “inactive”. Take `CCN(CC)c1ccc(/C=N/NC(=O)CNC(=O)c2cccnc2)cc1`: the Potency result was “inactive”. The same measure for `COc1ccc(N(C(=O)CNC(=O)c2ccco2)C(C(=O)NCC2CCCO2)c2ccccc2)cc1Cl` (stereo not drawn): “inactive”. The same measure for `CC1CCN(S(=O)(=O)c2ccc(S(=O)(=O)NCc3ccco3)cc2)CC1`: “inactive”; for `O=C(COC(=O)c1ncc(Cl)c(Cl)c1Cl)NNC(=O)c1ccccc1`: “inactive”; for `Cc1cc(C)cc(Oc2c(C(F)(F)F)oc3cc(OCC(=O)O)ccc3c2=O)c1`: “inactive”. Take `Cc1ccc2cc(/C=N/NC(=O)[C@@H]3CCCN3)c(Cl)nc2c1`: the Potency entry was “inactive”.

Regarding `COc1ccc(C(O)(C2CCCCC2)C(CN2CCCC2)c2ccccc2)cc1` (stereo not drawn), the Potency entry is “inactive”. As to `CCOC(=O)N1CCN(C(=O)COC(=O)c2cccc(S(C)(=O)=O)c2)CC1`, the Potency entry was “inactive”. As to `CCCC(=O)Nc1nnc(-c2ccccc2)o1`, the Potency result is “inactive”. Turning to `O=C(COc1ccccc1)Nc1cc2c3c(c1)CC(=O)N3CCC2`, the Potency result is “inactive”.

In the case of `Cc1nc([N+](=O)[O-])cn1CC(=O)Nc1ccc(Cl)cc1`, the Potency result is “inactive”.

Consider `COc1ccc(C2N=C(N)N=C(N)N2c2ccccc2)cc1OC` (stereo not drawn), for which the Potency was 2.62 µM (active). The same measure for `Nc1c(C(=O)NCc2ccccc2)sc2nc3c(cc12)C(=O)CCC3`: “inactive”. As for `COc1ccc(CNC(=O)CN(Cc2ccccc2Cl)C(=O)c2csnn2)cc1`, the entry is “inactive”.
